A selection: hits, their analogues and other compounds. The true share with any hit is near 2.6%.
AmpC det inh: AmpC beta-lactamase inhibition, detergent assay. AID 584. Potency, µM (doses to about 28.7 µM). 0.09% of 71,000 active. P00811. purified AmpC, nitrocefin hydrolysis with detergent; active means well fitted curve in the direction sought with a large enough effect; inconclusive means small, poorly fitted or top-dose-only effect
Target sequence (P00811 whole entry, looked up): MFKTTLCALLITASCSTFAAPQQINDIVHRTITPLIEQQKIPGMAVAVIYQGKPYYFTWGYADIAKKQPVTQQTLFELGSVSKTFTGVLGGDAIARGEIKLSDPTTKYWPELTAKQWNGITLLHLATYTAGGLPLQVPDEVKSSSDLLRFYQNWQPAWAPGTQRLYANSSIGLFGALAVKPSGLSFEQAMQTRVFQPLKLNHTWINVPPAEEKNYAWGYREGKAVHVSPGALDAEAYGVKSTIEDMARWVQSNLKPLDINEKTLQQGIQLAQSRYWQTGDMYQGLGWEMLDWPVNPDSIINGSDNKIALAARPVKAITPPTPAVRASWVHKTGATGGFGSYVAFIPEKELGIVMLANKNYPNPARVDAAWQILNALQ
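E. coli AmpC (5.3 nM) in 20 mM phosphate pH 7.0 with 0.01% Triton X-100, preincubated 15 min RT with compound; nitrocefin (2 uL of 800 uM stock) hydrolysis followed by 480 nm absorbance every 20 s over 4 min.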
AmpC nodet inh: blocks E. coli AmpC beta-lactamase in absence of detergent; P00811; AmpC nitrocefin hydrolysis, absorbance 480 nm, no detergent; Potency, µM (series often up to 28.7 µM); 1.8% of 71,000 active
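AmpC in 20 mM phosphate buffer pH 7.0 was preincubated 15 min at room temperature with compounds. Nitrocefin (800 uM stock) was then added and hydrolysis followed at 480 nm every 20 s for 4 min.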
LT uptake inh: blocks cellular internalization of anthrax lethal toxin; Cells, anthrax lethal toxin internalization, FRET ratio (460/530); Potency, µM (doses to about 40 µM), most hits filed as inhibitors; 0.67% of 70,000 active; AID 912; further: nearly all actives have a fitted effect of over 50% in size
SmPrx2 inh: inhibitors of Schistosoma mansoni peroxiredoxin 2; S. mansoni Prx2 activity coupled to TGR/GSH (TGR is thioredoxin glutathione reductase), NADPH fluorescence loss, qHTS; Potency, µM; 0.07% of 65,000 active; AID 448
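Enzyme mix: 100 uM NADPH, 25 nM TGR, 700 uM GSH, 50 nM Prx2 in 100 mM phosphate pH 7.4, 10 mM EDTA, 0.01% Tween-20. 15 min RT with compound; NADPH/GSH added, H2O2 starts reaction; NADPH fluorescence read 8 min.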
Of the large screens only hits and unclear results are named; the others gave an inactive call; ! = a repeat was not active; [ ] = another dose, or the depositor's remark. Unless noted, the call rests on the fitted dose curve.

Nc1c2c(nc3ccccc13)CCCC2	LT uptake inh 32µM!
CC(C)(CO[C@H]1C[C@H]2CC[C@@]1(C)C2(C)C)[N+](=O)[O-]	LT uptake inh inconclusive
Cc1ccc(-n2ncc3c(=O)[nH]c(SCC(=O)N4CCN(c5ccccc5)CC4)nc32)cc1	AmpC nodet inh 12.6µM[single pt active]
CCCOc1nc(N)c(C#N)c(-c2ccccc2F)c1C#N	LT uptake inh 7.9µM
COc1ccccc1S(=O)(=O)Cc1ccc(C(=O)NCCN2CCCC2)o1	none
O=C(Nc1ccc2snnc2c1)N1CCSCC1	none (no result: SmPrx2 inh)
CCOc1ccccc1-n1nnnc1SCC(=O)Nc1cc2oc3ccccc3c2cc1OC	AmpC nodet inh 6.3µM, LT uptake inh inconclusive
O=C(C1CC(c2ccc(F)cc2)=NO1)N1CCN(c2ccccc2)CC1 (stereo not given)	AmpC nodet inh 4µM[single pt active]
Cc1ccc(-c2csc(N)n2)s1	AmpC nodet inh inconclusive, LT uptake inh inconclusive
COc1cccc(-c2csc(N3CCN(C(=O)C4CCCCC4)CC3)n2)c1	LT uptake inh 10µM
Cc1nn(-c2nc3ccccc3s2)c(N)c1-c1ccccc1	LT uptake inh 13µM
Cc1ccccc1OCc1nc(-c2ccc(NC(=O)c3ccc4c(c3)OCO4)cc2)no1	AmpC nodet inh 12.6µM
CCOC(=O)C1CCCN(c2c(N3CCc4ccccc4C3)c(=O)c2=O)C1 (stereo not given)	AmpC nodet inh 4µM[single pt active]
Cc1cc(NC(=O)Cc2cccs2)no1	AmpC nodet inh 13µM
COC(=O)c1cc(-c2ccc(OC)c(OC)c2)n[nH]1	none
COC(=O)[C@H]1[C@@H]2C[C@H]3c4[nH]c5ccccc5c4CCN3C[C@@H]2CC[C@@H]1O	none
Cc1ccc(O)c(C(=O)CC(=O)c2cccc(F)c2)c1	LT uptake inh inconclusive (no result: SmPrx2 inh)
CC(=O)c1ccc(OCC(O)CN2CCOCC2)cc1 (stereo not given)	AmpC nodet inh 4µM[single pt active]
CN(C)c1oc(-c2ccccc2F)nc1C#N	AmpC nodet inh 4µM[single pt active]
CCOC(=O)CN1C(=O)C(=O)c2cccc(C)c21	AmpC nodet inh 3.98µM[single pt active]
C[C@]1(O)CC[C@H]2[C@@H]3[C@@H](O)CC4=CC(=O)CC[C@@]4(C)[C@H]3CC[C@]21C	none
COc1cc2nc(N3CC=[N+](C(=O)c4ccco4)CC3)nc(N)c2cc1OC	none
CC(=O)[C@@H]1CC[C@@H]2[C@@H]3CC=C4C[C@H](OS(=O)(=O)O)CC[C@@]4(C)[C@H]3CC[C@]21C	LT uptake inh inconclusive
COc1cc(O)c2c(O)c3c(c4c2c1[C@@]1(C4)C(C)=CCCC1(C)C)[C@H](O)[C@@]1(O)CC(=O)C(C(N)=O)=C(O)[C@]1(O)C3=O	LT uptake inh inconclusive
Cc1ccc2c(c1)c(-c1ccccc1)nc1nncn12	AmpC nodet inh 2.51µM[single pt active], LT uptake inh inconclusive
CC12C=C(/C=C/c3ccccc3)C(C)(C1)C(c1ccccc1)CC2=O (stereo not given)	none (no result: AmpC det inh, AmpC nodet inh, SmPrx2 inh)
Cc1cc(NS(=O)(=O)c2ccc(NC(=O)Cc3cccs3)cc2)no1	none
Cc1ccc(OCCCC(=O)Nc2ccc(S(=O)(=O)Nc3cc(C)on3)cc2)cc1	AmpC nodet inh 10µM[single pt active]
O=C1C=C(Nc2nc(C(=O)O)cc(=O)[nH]2)c2ccccc2C1=O	none
N#CC1=C(N)SC(N)=C(C#N)C1c1cccc(Oc2ccccc2)c1	AmpC nodet inh 7.9µM, LT uptake inh inconclusive (no result: SmPrx2 inh)
Cc1c(Cl)cccc1NC(=O)CN1C(=O)CSc2ncccc21	AmpC nodet inh 3.2µM[single pt active], LT uptake inh inconclusive
S=C1SCN(C2CCCCCCCCCCC2)CN1C1CCCCCCCCCCC1	none
CCn1cc(C(=O)N2CC(C)CC(C)C2)c(=O)c2cc(S(=O)(=O)N(C)C)ccc21 (stereo not given)	none
O=c1[nH]c2c(s1)C(c1ccccc1)C1C3CCC(C3)C1S2 (stereo not given)	AmpC nodet inh 1.6µM, LT uptake inh inconclusive
CCn1cc(C(=O)NCCCN2CC(C)CC(C)C2)c(=O)c2cc(S(=O)(=O)N(C)C)ccc21 (stereo not given)	AmpC nodet inh 3.2µM[single pt active]
O=C(Nc1nccs1)C1(S(=O)(=O)c2ccc(Cl)cc2)CC1	none
CCN(CC)CCCNC(=O)CC1Oc2ccc(C)cc2NC1=O (stereo not given)	AmpC nodet inh 4µM[single pt active]
CC(C)[C@@H]1O[C@H](/C=C\c2ccccc2)OCC1(C)C	none
CCn1cc(C(=O)NCc2ccc(Cl)cc2)c(=O)c2cc(S(=O)(=O)N3CCOCC3)ccc21	AmpC nodet inh 4µM[single pt active]
COc1cc(OC)cc([C@H](CNc2ncnc3c2ncn3[C@@H]2O[C@@H](CO)[C@H](O)[C@@H]2O)c2ccccc2C)c1	none
COCCn1cc(C(=O)NCc2cccs2)c2c3ccccc3n(C)c2c1=O	none
CCN(CC)C(=O)c1ccc(CS(=O)(=O)c2ccc(OC)cc2)o1	AmpC nodet inh 3.98µM[single pt active]
CN(C)c1ccc(NC(=O)c2ccc(COc3cccc(Cl)c3)o2)cc1	LT uptake inh 10µM
CCCCNC(=O)c1ccc(CS(=O)(=O)c2ccc(OC)cc2)o1	AmpC nodet inh 4µM[single pt active]
O[C@@H]1CC[C@H]2Cc3ccccc3N=C21	none
O=C(COc1ccccc1)Nc1cccc(-c2nnc(-c3ccccc3)o2)c1	LT uptake inh 10µM
Cc1oc2c(O)c(O)ccc2c(=O)c1-c1cnn(-c2ccccc2)c1	LT uptake inh 7.94µM (no result: SmPrx2 inh)
O=S(=O)(Nc1ccn(-c2ccccc2)n1)c1ccc(Br)cc1	AmpC nodet inh 5µM, LT uptake inh inconclusive (no result: SmPrx2 inh)
CC1CCCC(C)N1c1nnc(N)s1 (stereo not given)	AmpC nodet inh 4µM[single pt active]
CC1CCN(c2nnc(N3CCC(C)CC3)c3ccccc23)CC1	AmpC nodet inh 3.2µM[single pt active]
CCC(Sc1nccn1C)C(=O)Nc1nnc(C)s1 (stereo not given)	AmpC nodet inh 4µM[single pt active]
Cc1cccc(NCc2nc(-c3ccccc3)no2)c1	AmpC nodet inh 2.51µM[single pt active], LT uptake inh inconclusive
O=C(O)C1CCCN1S(=O)(=O)c1cccc2cccnc12 (stereo not given)	none
C[C@H](CCC(=O)NN)[C@@H]1CC[C@@H]2[C@H]3CC[C@H]4C[C@@H](O)CC[C@@]4(C)[C@@H]3CC[C@]21C	none
N#CCc1ccccc1[N+](=O)[O-]	none (no result: SmPrx2 inh)
Brc1ccc(Oc2cc(Br)c(Br)cc2Br)c(Br)c1	LT uptake inh 0.79µM (no result: SmPrx2 inh)
C/C(N)=C(/C#N)C(=O)CSc1nnc(COc2ccccc2Cl)o1	none
CCC(Sc1nccn1C)C(=O)Nc1cccc2ccccc12 (stereo not given)	none
C[C@@H]1O[C@H]1P(=O)(O)O	none
COc1ccccc1S(=O)(=O)Cc1ccc(C(=O)NCc2cccs2)o1	none (no result: LT uptake inh)
Cc1cc(Nc2cccc(F)c2)nc(-c2ccccc2O)n1	LT uptake inh inconclusive
COc1ccc(CCNc2oc(COc3ccccc3Cl)nc2C#N)cc1OC	LT uptake inh 15.8µM
COCCn1c(=O)c(-c2cn(C)c3ccccc23)nc2cnc(Oc3ccc(OC)cc3)nc21	LT uptake inh inconclusive
COc1cccc(-c2nccc(NCCc3c[nH]c4ccc(OC)cc34)n2)c1	LT uptake inh 13µM
Oc1ccc(Br)cc1/C=N/n1cnc2ccccc21	AmpC nodet inh 16µM[single pt active]
CC(=O)Oc1ccc2cc(-c3nc4ccccc4n3C)c(=O)oc2c1	LT uptake inh inconclusive, SmPrx2 inh 18
C[C@@H]1C(=O)O[C@H]2[C@@H](O)[C@@]34[C@H]5C[C@H](C(C)(C)C)[C@@]36[C@H](OC(=O)[C@@H]6O)O[C@@]4(C(=O)O5)[C@@]12O	none
C=CCN1CC[C@@]23CCCC[C@@H]2[C@@H]1Cc1ccc(O)cc13	LT uptake inh inconclusive
O=C(CCCn1c(=O)[nH]c2ccccc2c1=O)NC1CCCCCC1	none

Bioassay records deposited in PubChem BioAssay by National Center for Advancing Translational Sciences (NCATS).
